From ChEMBL document CHEMBL1961873, “Compounds: GSK PKIS; Assays: Nanosyn kinase panel” (2012)

tested on: Mast/stem cell growth factor receptor Kit (Homo sapiens), P10721 [V560G]; details: at 0.1 µM
Sequence (P10721 whole entry V560G): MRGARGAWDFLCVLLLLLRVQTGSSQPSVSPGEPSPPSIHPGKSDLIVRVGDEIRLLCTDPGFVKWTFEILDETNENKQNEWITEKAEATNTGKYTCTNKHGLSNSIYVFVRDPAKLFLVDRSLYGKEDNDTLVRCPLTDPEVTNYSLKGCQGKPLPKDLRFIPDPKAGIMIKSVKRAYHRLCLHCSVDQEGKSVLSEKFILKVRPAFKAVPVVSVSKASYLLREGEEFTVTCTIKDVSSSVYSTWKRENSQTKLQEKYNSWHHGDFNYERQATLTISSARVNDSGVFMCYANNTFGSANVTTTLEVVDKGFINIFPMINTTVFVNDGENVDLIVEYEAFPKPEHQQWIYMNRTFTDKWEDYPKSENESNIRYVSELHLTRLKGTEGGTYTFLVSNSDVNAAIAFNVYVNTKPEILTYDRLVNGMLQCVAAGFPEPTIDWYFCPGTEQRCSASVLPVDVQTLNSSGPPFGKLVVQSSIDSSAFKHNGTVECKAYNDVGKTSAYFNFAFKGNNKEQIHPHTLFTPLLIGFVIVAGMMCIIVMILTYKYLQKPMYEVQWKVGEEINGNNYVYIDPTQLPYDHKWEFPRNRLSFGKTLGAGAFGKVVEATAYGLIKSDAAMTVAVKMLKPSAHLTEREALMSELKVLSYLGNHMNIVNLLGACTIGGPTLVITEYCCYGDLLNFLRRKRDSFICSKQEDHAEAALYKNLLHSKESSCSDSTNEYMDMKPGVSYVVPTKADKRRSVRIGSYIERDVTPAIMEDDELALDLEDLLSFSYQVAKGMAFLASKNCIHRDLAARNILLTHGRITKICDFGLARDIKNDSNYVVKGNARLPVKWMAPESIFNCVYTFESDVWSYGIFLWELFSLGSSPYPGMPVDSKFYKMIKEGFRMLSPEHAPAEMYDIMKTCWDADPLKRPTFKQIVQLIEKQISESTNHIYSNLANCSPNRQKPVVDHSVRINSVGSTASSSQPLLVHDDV

| Compound | inhibition [%] |
| --- | --- |
| N#Cc1c(NC(=O)c2cccc3ccccc23)sc2c1CCCC2 | -1.27 |
| COc1cc(C=NNc2ncnc3c2cnn3-c2ccccc2)ccc1O | 8.24 |
| CC(C)=Cc1cccc2c1/C(=N/Nc1ccc(S(N)(=O)=O)cc1)C(=O)N2 | 4.73 |
| Cc1ccc(NC(=O)c2ccnc(N3CCCC3)c2)cc1-c1ccc(C(=O)NCC2CC2)cc1 | 0.26 |
| Nc1nc(-c2ccc3c(c2)C(=Cc2cc(Br)c(O)c(Br)c2)C(=O)N3)cs1 | 3.52 |
| CS(=O)(=O)CCNCc1ccc(-c2ccc3ncnc(Nc4ccc(OCc5cccc(F)c5)c(C(F)(F)F)c4)c3c2)o1 | -3.52 |
| COc1ccc(-c2coc3ncnc(N)c23)cc1 | 2.72 |
| CCCN1CCC=C(c2ccc(Nc3nc(Nc4ccccc4C(N)=O)c4cc[nH]c4n3)c(C)c2)C1 | -4.87 |
| O=C1NC(=O)C(c2cccc(Cl)c2)=C1Nc1ccc(O)c(Cl)c1 | -1.77 |
| COc1cc2ncn(-c3cc(O[C@H](C)c4ccccc4Cl)c(C(N)=O)s3)c2cc1OC | 4.1 |
| CC1=C(C(=O)Nc2ccc3[nH]ncc3c2)C(c2ccc3ccccc3c2)CC(=O)N1 (stereo unspecified) | 1.45 |
| O=C1NC(=O)C(c2ccc(Cl)cc2)=C1Nc1ccc(Cl)c(C(=O)O)c1 | 2.75 |
| c1cnn2ncc(-c3ccnc(Nc4ccc5c(c4)OCCO5)n3)c2c1 | 38.1 |
| COc1cc2ncn(-c3cc(O[C@@H](C)c4ccccc4Cl)c(C(N)=O)s3)c2cc1OC | 4.09 |
| CCn1c(-c2nonc2N)nc2c(C#CC(C)(C)O)nc(CN3CCCC3)cc21 | 1.79 |
| CCn1c(-c2nonc2N)nc2ccncc21 | -0.14 |
| CNC(=O)c1cncc(/C=C/c2c(Cl)cccc2Cl)c1 | -1.49 |

| Compound | inhibition [%] |
| --- | --- |
| Cc1nnc(-c2ccc(C)c(-c3ccc(C(=O)Nc4cccc(C#N)c4)cc3)c2)o1 | 0.81 |
| CN(C)c1cc2c(Nc3ccc4nc(Cc5ccccc5)[nH]c4c3)ncnc2cn1 | 1.39 |
| Cc1cccc(-c2n[nH]cc2-c2ccc3ncccc3n2)n1 | 3.48 |
| CS(=O)(=O)CCN(CC#N)Cc1ccc(-c2ccc3ncnc(Nc4ccc(OCc5cccc(F)c5)c(Cl)c4)c3c2)o1 | -0.55 |
| CCn1c(-c2nonc2N)nc2c(C#CC(C)(C)O)nc(OC[C@@H](N)c3ccccc3)cc21 | 2.19 |
| CC(=O)Nc1cccc(C#Cc2cncnc2Nc2ccc(OCc3cccc(F)c3)c(Cl)c2)n1 | 2.08 |
| CC1=C(C(=O)Nc2ccc3[nH]ncc3c2)C(c2ccc(Cl)c(Cl)c2)CC(=O)N1 (stereo unspecified) | 2.42 |
| O=C1Nc2ccc(C(=O)c3ccco3)cc2C1=Cc1cc(Cl)c(O)c(Cl)c1 | 3.94 |
| CS(=O)(=O)Nc1ccc(N/C=C2\C(=O)Nc3ccccc32)cc1 | 4.08 |
| COc1cc2ncn(-c3cc(OCc4ccccc4Cl)c(C(N)=O)s3)c2cc1OC | 2.29 |
| Fc1cccc(COc2ccc(Nc3ncnc4sc(-c5cccs5)cc34)cc2Cl)c1 | 4.3 |
| [O-][S+]1CCN(Cc2ccc(-c3ccc4ncnc(Nc5ccc(OCc6ccccc6)c(F)c5)c4c3)o2)CC1 | -2.07 |
| Cc1ccc(C(=O)NC2CCCCC2)cc1-c1ccc(C(=O)NCC2CC2)cc1 | 3.05 |
| Cc1nn(C)c2cc(N(C)c3ccnc(Nc4cccc(S(N)(=O)=O)c4)n3)ccc12 | 4.37 |
| CCN1CCC(CC(=O)Nc2n[nH]c3nc(-c4cccs4)c(Br)cc23)CC1 | 3.05 |
| COc1ccc(-c2nn3ncccc3c2-c2ccnc(Nc3ccc(Cl)c(C(F)(F)F)c3)n2)cc1 | 0.89 |

tested on: Mast/stem cell growth factor receptor Kit (Homo sapiens), P10721 [V560G]; details: at 1 µM

| Compound | inhibition [%] |
| --- | --- |
| N#Cc1c(NC(=O)c2cccc3ccccc23)sc2c1CCCC2 | 3.59 |
| COc1cc(C=NNc2ncnc3c2cnn3-c2ccccc2)ccc1O | 12.3 |
| CC(C)=Cc1cccc2c1/C(=N/Nc1ccc(S(N)(=O)=O)cc1)C(=O)N2 | 10.1 |
| Cc1ccc(NC(=O)c2ccnc(N3CCCC3)c2)cc1-c1ccc(C(=O)NCC2CC2)cc1 | 1.23 |
| Nc1nc(-c2ccc3c(c2)C(=Cc2cc(Br)c(O)c(Br)c2)C(=O)N3)cs1 | 1.96 |
| CS(=O)(=O)CCNCc1ccc(-c2ccc3ncnc(Nc4ccc(OCc5cccc(F)c5)c(C(F)(F)F)c4)c3c2)o1 | -0.7 |
| COc1ccc(-c2coc3ncnc(N)c23)cc1 | 7.39 |
| CCCN1CCC=C(c2ccc(Nc3nc(Nc4ccccc4C(N)=O)c4cc[nH]c4n3)c(C)c2)C1 | -3.21 |
| O=C1NC(=O)C(c2cccc(Cl)c2)=C1Nc1ccc(O)c(Cl)c1 | 1.92 |
| COc1cc2ncn(-c3cc(O[C@H](C)c4ccccc4Cl)c(C(N)=O)s3)c2cc1OC | 13.9 |
| CC1=C(C(=O)Nc2ccc3[nH]ncc3c2)C(c2ccc3ccccc3c2)CC(=O)N1 (stereo unspecified) | 2.17 |
| O=C1NC(=O)C(c2ccc(Cl)cc2)=C1Nc1ccc(Cl)c(C(=O)O)c1 | 8.56 |
| c1cnn2ncc(-c3ccnc(Nc4ccc5c(c4)OCCO5)n3)c2c1 | 83.5 |
| COc1cc2ncn(-c3cc(O[C@@H](C)c4ccccc4Cl)c(C(N)=O)s3)c2cc1OC | 3.09 |
| CCn1c(-c2nonc2N)nc2c(C#CC(C)(C)O)nc(CN3CCCC3)cc21 | 4.31 |
| CCn1c(-c2nonc2N)nc2ccncc21 | -0.33 |
| CNC(=O)c1cncc(/C=C/c2c(Cl)cccc2Cl)c1 | 10.9 |

| Compound | inhibition [%] |
| --- | --- |
| Cc1nnc(-c2ccc(C)c(-c3ccc(C(=O)Nc4cccc(C#N)c4)cc3)c2)o1 | 2.86 |
| CN(C)c1cc2c(Nc3ccc4nc(Cc5ccccc5)[nH]c4c3)ncnc2cn1 | 7.78 |
| Cc1cccc(-c2n[nH]cc2-c2ccc3ncccc3n2)n1 | -0.13 |
| CS(=O)(=O)CCN(CC#N)Cc1ccc(-c2ccc3ncnc(Nc4ccc(OCc5cccc(F)c5)c(Cl)c4)c3c2)o1 | -2.04 |
| CCn1c(-c2nonc2N)nc2c(C#CC(C)(C)O)nc(OC[C@@H](N)c3ccccc3)cc21 | 2.43 |
| CC(=O)Nc1cccc(C#Cc2cncnc2Nc2ccc(OCc3cccc(F)c3)c(Cl)c2)n1 | 4.22 |
| CC1=C(C(=O)Nc2ccc3[nH]ncc3c2)C(c2ccc(Cl)c(Cl)c2)CC(=O)N1 (stereo unspecified) | 4.56 |
| O=C1Nc2ccc(C(=O)c3ccco3)cc2C1=Cc1cc(Cl)c(O)c(Cl)c1 | 6.75 |
| CS(=O)(=O)Nc1ccc(N/C=C2\C(=O)Nc3ccccc32)cc1 | 20.4 |
| COc1cc2ncn(-c3cc(OCc4ccccc4Cl)c(C(N)=O)s3)c2cc1OC | 3.13 |
| Fc1cccc(COc2ccc(Nc3ncnc4sc(-c5cccs5)cc34)cc2Cl)c1 | 2.12 |
| [O-][S+]1CCN(Cc2ccc(-c3ccc4ncnc(Nc5ccc(OCc6ccccc6)c(F)c5)c4c3)o2)CC1 | -2.71 |
| Cc1ccc(C(=O)NC2CCCCC2)cc1-c1ccc(C(=O)NCC2CC2)cc1 | 4.51 |
| Cc1nn(C)c2cc(N(C)c3ccnc(Nc4cccc(S(N)(=O)=O)c4)n3)ccc12 | 37.3 |
| CCN1CCC(CC(=O)Nc2n[nH]c3nc(-c4cccs4)c(Br)cc23)CC1 | 2.07 |
| COc1ccc(-c2nn3ncccc3c2-c2ccnc(Nc3ccc(Cl)c(C(F)(F)F)c3)n2)cc1 | -0.17 |
